Assay in all cases: NCI-60 one-dose screen, 48 h (100 = growth as untreated, 0 = no growth, -100 = all killed)
The test system of one experiment is T-47D breast. To be noted: 10 µM.
Another experiment has as its system MDA-MB-435 melanoma. Conditions: 10 µM unless noted.
In another experiment the test system is SW-620 colon. Conditions: 10 µM unless noted.
The next experiment concerns MCF7 breast. Conditions: 10 µM unless noted.
In a further experiment the test system is HCT-116 colon. Conditions: 10 µM unless noted.
For the next experiment, the system named is HCC-2998 colon. To be noted: 10 µM unless noted.
A further experiment deals with KM12 colon. To be noted: 10 µM unless noted.
The subject of a further experiment is BT-549 breast. Conditions: 10 µM unless noted.

This is part of a sample that, as a whole, favours compounds with a hit. Of some 83,000 tested, about 20% had one in any assay.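 In brief: 96-well plates, 48 h treatment, single concentration, percent growth endpoint.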 Values without a mark were called inactive. Activity calls are given as the source filed them. The calls were made as follows: active = growth percent below 10; inactive = the rest.

Consider `Cc1nc2cc(Nc3nc(NCCO)nc(Nc4ccc(F)cc4)n3)ccc2n1Cc1ccccc1`, for which the growth in the experiment on T-47D breast was 65.3%; in the experiment on MDA-MB-435 melanoma it was 91.6%; in the experiment with SW-620 colon, 109%; in the experiment on MCF7 breast, 91.3%; in the experiment with HCT-116 colon it was 76.5%; in the experiment on HCC-2998 colon, 106%. In the experiment with KM12 colon, the growth was 80.3%.

Consider `N#CC1=C(N)Oc2cc(N)ccc2C1c1ccc(F)cc1` (stereo unspecified), for which the growth was 96.6% in the experiment on T-47D breast; 69.2% in the experiment with BT-549 breast; -21.9% (active) in the experiment on MDA-MB-435 melanoma; 46.8% in the experiment on SW-620 colon; 64.1% with MCF7 breast; 78.4% in the experiment with HCT-116 colon. Moreover, in the experiment with KM12 colon, the growth was 49.7%.

Consider `COc1cc(C2CC(=O)Nc3c2ccc2ccccc32)cc(Br)c1OC` (stereo unspecified), for which the growth in the experiment on T-47D breast is 51.2%; in the experiment with BT-549 breast, 10.9%; with MDA-MB-435 melanoma, -55.5% (active); in the experiment with SW-620 colon, 20%; in the experiment with MCF7 breast, 9.65% (active); with HCT-116 colon, 11.2%. Besides, the growth in the experiment with KM12 colon was 16.2%.

Regarding `FC(F)(F)Oc1ccc2c(c1)C[C@H]1C[C@@H](c3ccoc3)N2O1`, the growth in the experiment on T-47D breast is 94.8%; with MDA-MB-435 melanoma, 88.8%; in the experiment with SW-620 colon it was 110%; in the experiment with MCF7 breast, 98.6%; with HCT-116 colon, 107%; in the experiment with HCC-2998 colon, 97.5%. Moreover, in the experiment with KM12 colon, the growth was 103%.

On to `COc1cccc(OC)c1OC(=O)c1ccccc1`, for which the growth was 104% in the experiment on T-47D breast; 97.5% in the experiment with MDA-MB-435 melanoma; 102% in the experiment with SW-620 colon; 101% with MCF7 breast; 103% with HCT-116 colon; 94.3% in the experiment on HCC-2998 colon. In the experiment with KM12 colon, the growth is 109%.

`Cc1ccc(S(=O)(=O)c2ccc3[nH]c(=O)[nH]c(=O)c3c2)cc1`: the growth was 90.9% in the experiment on T-47D breast; 92.4% with BT-549 breast; 116% in the experiment with MDA-MB-435 melanoma; 105% with SW-620 colon; 91.5% in the experiment on MCF7 breast; 90.9% with HCT-116 colon. Further, the growth in the experiment on KM12 colon was 106%.

Turning to `CCCCC(CCCC)(S(=O)(=O)CC)S(=O)(=O)CC`, the growth is 101% in the experiment on T-47D breast; 97.4% in the experiment on MDA-MB-435 melanoma; 102% in the experiment on SW-620 colon; 105% in the experiment on MCF7 breast; 98.9% with HCT-116 colon; 111% in the experiment with HCC-2998 colon. The growth in the experiment with KM12 colon is 96.7%.

As to `COc1ccc(C2OCC(C)(C)CO2)cc1OC`, the growth is 97.3% in the experiment with T-47D breast; 109% in the experiment on BT-549 breast; 106% in the experiment with SW-620 colon; 104% in the experiment on MCF7 breast; 109% in the experiment on HCT-116 colon; 102% in the experiment with HCC-2998 colon. Further, the growth in the experiment with KM12 colon was 112%.

Turning to `COc1cccc(C2CC(=O)Nc3cc4c(cc32)OCO4)c1OC` (stereo unspecified), the growth in the experiment on T-47D breast was 87.5%; in the experiment on BT-549 breast, 101%; with MDA-MB-435 melanoma it was 97%; in the experiment with SW-620 colon, 105%; with MCF7 breast, 94.8%; in the experiment with HCT-116 colon, 93.6%. The growth with KM12 colon was 91.6%.

Consider `Cc1nc2nc(C(F)(F)F)[nH]c2nc1C`, for which the growth in the experiment with T-47D breast is 104%; in the experiment with BT-549 breast, 100%; in the experiment with MDA-MB-435 melanoma it was 112%; in the experiment on SW-620 colon it was 114%; in the experiment with MCF7 breast, 95.2%; in the experiment with HCT-116 colon it was 101%. The growth in the experiment with KM12 colon is 105%.

As to `COc1ccc(Nc2[nH]n(C3=Nc4ccccc4Sc4ccccc43)c(=O)c2C#N)cc1`, the growth is 17.9% with T-47D breast; 52.8% in the experiment on BT-549 breast; 30.7% in the experiment on MCF7 breast; 30.6% with HCT-116 colon; 40.8% in the experiment with HCC-2998 colon; 43.8% in the experiment on KM12 colon.

With `C(=C\c1ccccc1)/CN1CCN(C(c2ccccc2)c2ccccc2)CC1`, the growth in the experiment with T-47D breast is 79.7%; in the experiment with BT-549 breast, 92.2%; in the experiment with SW-620 colon, 90.3%; with MCF7 breast, 92.4%; in the experiment on HCT-116 colon, 95.8%; in the experiment on KM12 colon, 104%.

For the compound `COc1cc(/C=C/C(=O)CC(=O)/C=C/c2cc(Br)c(OC)c(OC)c2)cc(Br)c1OC`, the growth in the experiment with T-47D breast is 83.7%; with MDA-MB-435 melanoma, 101%; in the experiment on SW-620 colon, 114%; with MCF7 breast, 97.4%; in the experiment with HCT-116 colon it was 98.3%; with HCC-2998 colon it was 109%. The growth in the experiment on KM12 colon is 103%.

Consider `COc1ccc(OC2=C(C#N)C(=N)N3c4ccccc4Sc4ccccc4C3N2)cc1` (stereo unspecified), for which the growth with T-47D breast is 87%; with BT-549 breast, 96.9%; in the experiment with MCF7 breast, 95.6%; with HCT-116 colon it was 103%; in the experiment on HCC-2998 colon it was 95.2%; with KM12 colon it was 97.7%.

Regarding `N#CCCN1CCN(CCC#N)C1=S`, the growth is 108% in the experiment on T-47D breast; 99.6% with BT-549 breast; 106% in the experiment with MDA-MB-435 melanoma; 101% in the experiment with SW-620 colon; 101% with MCF7 breast; 101% in the experiment on HCT-116 colon. Besides, in the experiment on KM12 colon, the growth was 109%.

Regarding `O=C(O)CCN1CCN(c2cccc(Cl)c2)CC1`, the growth in the experiment with T-47D breast was 98.3%; in the experiment with BT-549 breast, 104%; in the experiment on MDA-MB-435 melanoma, 93.1%; with SW-620 colon, 107%; in the experiment with MCF7 breast, 86.1%; in the experiment on HCT-116 colon it was 102%. The growth in the experiment on KM12 colon was 114%.

Turning to `COc1cc(C(=O)N(C(C)C)C2CCCCC2)cc(OC)c1OC`, the growth is 107% in the experiment on T-47D breast; 143% with BT-549 breast; 107% in the experiment with MDA-MB-435 melanoma; 107% in the experiment with SW-620 colon; 86.2% in the experiment with MCF7 breast; 122% with HCT-116 colon. The growth in the experiment on KM12 colon is 102%.

(Values after PubChem BioAssay (NCI).)
